Structures are written as SMILES. Calls of active or inactive are those of the source.

The values that follow come from PubChem BioAssay.

The nature of test [1]: small molecules captured by biotinylated probe aFSTL3 – biochemical, small-molecule microarray, fluorescence 635/667, stem cell growth factor project, primary screen (AID 1064).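 Note: measures binding of the biotinylated anti-FSTL3 antibody to printed compounds.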 To be noted: higher = more signal.
A short description of test [2]: binders from COS7 lysate, DM2A8 probe, primary screen, torsin A project, cell lysate, small-molecule microarray, fluorescence 635/667 (AID 1065). To be noted: higher = more signal, COS7 lysate expressing mutant human TOR1A.
Test [3] in a line: small molecules captured by biotinylated probe aFGF2 – biochemical, small-molecule microarray, fluorescence 635/667, stem cell growth factor project, primary screen (AID 1067).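 Note: measures binding of biotinylated aFGF2 protein to printed compounds on slides; z-score merges feature fluorescence and signal-to-noise across triplicate slides.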 To be noted: higher = more signal.
Test [4] can be described thus: small molecules captured by biotinylated probe aFGF10 – biochemical, small-molecule microarray, fluorescence 635/667, stem cell growth factor project, primary screen (AID 1071).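 Note: score merges 667 nm spot intensity and signal to noise from triplicate slides.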 To be noted: higher = more signal.
Test [5] has as its target Neurogenic locus notch homolog protein 2 (Homo sapiens) (UniProt Q04721). The test can be described thus: small molecules binding Notch2 protein – biochemical, small-molecule microarray, 635 nm fluorescence, stem cell growth factors, primary screen (AID 1073). To be noted: higher = more signal.
Test [6] addresses Pro-neuregulin-1, membrane-bound isoform (Homo sapiens) (UniProt Q02297). The test is described as follows: small molecules binding neuregulin-1 protein – biochemical, small-molecule microarray, fluorescence 635/667, psychiatric disease protein project, primary screen (AID 1075).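 Note: score combines 667 nm spot fluorescence with signal to noise.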 To be noted: NRG1 binding, 635 nm fluorescence, higher = more signal.
Test [7] deals with Neuregulin-1 EGF-like domain. The test is described as follows: small molecules binding NRG1 EGF domain – biochemical, small-molecule microarray, 635 nm fluorescence, primary screen (AID 1081).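 Note: binding of the protein to compounds printed on small-molecule microarray slides.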 To be noted: higher = more signal.
Test [8] is described as follows: FRG1 expression reporter modulators in myotubes – cell-based, C2C12 myotubes, firefly/Renilla luciferase, luminescence, FRG1 inhibition for FSHD, primary screen (AID 1084). To be noted: FRG1 promoter luciferase, higher = more signal, called active from +8 up or from −8 down.
Test [9] in a line: small molecules captured by biotinylated probe aFST – biochemical, small-molecule microarray, fluorescence 635/667, stem cell growth factor project, primary screen (AID 1086).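 Note: score merges 667 nm fluorescence with signal-to-noise of each printed compound spot.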 To be noted: higher = more signal.
Test [10] can be described thus: binders of probe aHhip on microarray, primary screen, stem cell growth factor project, biochemical, small-molecule microarray, fluorescence 635/667 (AID 1087).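 Note: score merges spot fluorescence at 667nm with spot signal to noise ratio.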 To be noted: higher = more signal.
Test [11] concerns PRMT1 (protein arginine N-methyltransferase 1). The test is described as follows: small molecules binding arginine methyltransferase PRMT1 – biochemical, small-molecule microarray, 635 nm fluorescence, primary screen (AID 1088).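 Note: binding of Prmt1 protein to compounds spotted on small-molecule microarray slides.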 To be noted: higher = more signal.
Test [12] in a line: growth effects on S. cerevisiae YJM789 – YJM789 clinical isolate, OD600, 24 h, basal, primary screen (AID 1089).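 Note: growth of clinical yeast isolate S. cerevisiae YJM 789 seeded 1000 cells per well; test concentration not given here.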 To be noted: higher = more signal, called active from +8 up or from −8 down.
The nature of test [13]: S. pombe growth modifiers, basal conditions – strain 972, OD600, 24 h, no modulator, primary screen (AID 1090).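 Note: basal condition with compound alone and no growth modifier present; test concentration not given here.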 To be noted: S. pombe 972 growth, higher = more signal, called active from +8 up or from −8 down.
Test [14] is described as follows: budding yeast growth modifiers under rapamycin – strain BY4716, OD600, 96 h, primary screen (AID 1091). Note: test concentration not given here. To be noted: S. cerevisiae BY4716 + rapamycin, higher = more signal, called active from +8 up or from −8 down.
Test [15] concerns the target Torsin-1A-interacting protein 2 (Homo sapiens) (UniProt Q8NFQ8). The test is described as follows: small molecules binding lysate-expressed LULL1 – cell lysate, human LULL1 lysate, 635/667 nm fluorescence, primary screen (AID 1092).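 Note: probe is lysate of COS7 cells overexpressing human LULL1; score merges per-feature 667 nm fluorescence with signal-to-noise.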 To be noted: small-molecule microarray, hLULL1 lysate binding, 635 nm fluorescence; higher = more signal.
Test [16] is described as follows: optical density change of DRC41 E. coli – strain DRC41, OD650, 24 h, E. coli filamentation project, primary screen (AID 1093).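 Note: MC1000 strain lacking acrAB efflux and sulA so SOS filamentation is blocked; test concentration not given here.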 To be noted: E. coli DRC41 growth, higher = more signal, called active from +8 up or from −8 down.
Test [17] can be described thus: probe aLefty2 binding to arrayed compounds – biochemical, biotinylated probe, 635/667 nm fluorescence, primary screen (AID 1094).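 Note: score merges spot fluorescence near 667 nm with spot signal-to-noise ratio.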 To be noted: small-molecule microarray, higher = more signal.
The test system of test [18] is Noggin (protein binding on small-molecule microarray). The test is described as follows: small molecules binding Noggin protein – biochemical, 635/667 nm fluorescence, primary screen (AID 1095).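 Note: score merges 667 nm feature fluorescence with signal to noise over triplicate slides.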 To be noted: 635 nm fluorescence, higher = more signal.
For test [19], the target named is Neurogenic locus notch homolog protein 3 (Homo sapiens) (UniProt Q9UM47). The test is described as follows: small molecules binding NOTCH3 protein – biochemical, 635/667 nm fluorescence, primary screen (AID 1096). To be noted: small-molecule microarray, 635 nm fluorescence, higher = more signal.
Chain of Neurogenic locus notch homolog protein 3 (Homo sapiens) (Q9UM47 whole entry, looked up): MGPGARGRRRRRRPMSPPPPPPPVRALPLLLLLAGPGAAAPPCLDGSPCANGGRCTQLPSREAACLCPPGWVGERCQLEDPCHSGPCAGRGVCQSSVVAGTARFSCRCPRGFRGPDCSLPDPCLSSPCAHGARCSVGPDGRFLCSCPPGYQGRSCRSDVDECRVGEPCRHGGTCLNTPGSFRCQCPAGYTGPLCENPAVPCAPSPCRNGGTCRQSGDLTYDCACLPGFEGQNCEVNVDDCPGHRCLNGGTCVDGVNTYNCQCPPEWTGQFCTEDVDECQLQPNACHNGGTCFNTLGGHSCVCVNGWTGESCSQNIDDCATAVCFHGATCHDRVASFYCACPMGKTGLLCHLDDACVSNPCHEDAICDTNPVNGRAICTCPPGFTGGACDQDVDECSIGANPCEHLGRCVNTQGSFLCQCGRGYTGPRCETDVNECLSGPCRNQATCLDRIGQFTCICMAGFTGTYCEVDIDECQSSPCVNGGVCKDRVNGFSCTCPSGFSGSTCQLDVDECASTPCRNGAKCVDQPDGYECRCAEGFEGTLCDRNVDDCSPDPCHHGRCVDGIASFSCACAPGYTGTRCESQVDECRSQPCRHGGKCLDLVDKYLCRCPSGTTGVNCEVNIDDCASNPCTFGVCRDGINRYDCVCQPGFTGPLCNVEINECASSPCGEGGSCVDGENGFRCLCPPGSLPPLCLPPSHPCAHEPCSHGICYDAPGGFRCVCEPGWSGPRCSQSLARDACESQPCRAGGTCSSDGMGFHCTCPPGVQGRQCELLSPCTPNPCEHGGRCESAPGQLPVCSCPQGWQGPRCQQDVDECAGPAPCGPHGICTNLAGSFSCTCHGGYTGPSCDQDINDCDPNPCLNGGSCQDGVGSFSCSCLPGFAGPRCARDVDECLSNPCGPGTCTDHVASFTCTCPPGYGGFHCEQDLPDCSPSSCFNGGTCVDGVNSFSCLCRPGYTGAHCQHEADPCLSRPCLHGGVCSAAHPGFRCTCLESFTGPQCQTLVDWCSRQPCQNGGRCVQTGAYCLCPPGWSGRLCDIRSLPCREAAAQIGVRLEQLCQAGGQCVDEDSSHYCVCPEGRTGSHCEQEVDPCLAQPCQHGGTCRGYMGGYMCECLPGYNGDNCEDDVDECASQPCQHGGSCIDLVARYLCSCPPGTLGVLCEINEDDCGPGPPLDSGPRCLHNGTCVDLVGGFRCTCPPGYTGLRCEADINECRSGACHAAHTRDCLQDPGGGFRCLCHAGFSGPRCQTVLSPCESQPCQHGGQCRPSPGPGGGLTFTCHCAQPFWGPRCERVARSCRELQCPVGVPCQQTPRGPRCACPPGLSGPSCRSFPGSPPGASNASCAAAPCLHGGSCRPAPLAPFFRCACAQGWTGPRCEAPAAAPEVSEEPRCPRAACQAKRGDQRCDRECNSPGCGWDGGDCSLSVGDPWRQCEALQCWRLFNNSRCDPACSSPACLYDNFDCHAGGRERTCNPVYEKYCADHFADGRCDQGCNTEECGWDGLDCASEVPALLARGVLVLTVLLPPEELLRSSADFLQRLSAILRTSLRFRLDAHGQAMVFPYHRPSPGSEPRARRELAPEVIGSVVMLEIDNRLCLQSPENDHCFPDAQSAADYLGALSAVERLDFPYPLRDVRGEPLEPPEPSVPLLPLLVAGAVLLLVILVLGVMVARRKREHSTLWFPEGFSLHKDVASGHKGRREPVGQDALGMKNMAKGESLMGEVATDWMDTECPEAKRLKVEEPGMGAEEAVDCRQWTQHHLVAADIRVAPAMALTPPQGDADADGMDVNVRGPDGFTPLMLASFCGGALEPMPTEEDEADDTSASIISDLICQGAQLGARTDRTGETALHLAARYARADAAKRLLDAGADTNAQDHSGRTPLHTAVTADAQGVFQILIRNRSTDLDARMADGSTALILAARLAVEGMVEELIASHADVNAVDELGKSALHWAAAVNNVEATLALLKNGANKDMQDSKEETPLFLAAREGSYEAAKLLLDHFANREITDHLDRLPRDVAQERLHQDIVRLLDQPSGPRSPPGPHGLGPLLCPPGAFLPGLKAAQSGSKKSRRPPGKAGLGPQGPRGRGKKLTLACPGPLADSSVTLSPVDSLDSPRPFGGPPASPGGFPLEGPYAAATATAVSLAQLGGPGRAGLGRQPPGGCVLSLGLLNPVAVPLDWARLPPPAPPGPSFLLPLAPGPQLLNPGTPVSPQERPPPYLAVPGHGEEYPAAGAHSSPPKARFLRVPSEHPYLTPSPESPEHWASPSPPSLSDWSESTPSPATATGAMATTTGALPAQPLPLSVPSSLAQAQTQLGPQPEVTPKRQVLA
Test [20] is described as follows: probe aEGFR binding to arrayed compounds – biochemical, biotinylated probe, 635/667 nm fluorescence, primary screen (AID 1097).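 Note: probe is a biotinylated anti-EGFR antibody binding compounds printed on slides; score combines fluorescence near 667 nm and signal to noise of each spot.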 To be noted: small-molecule microarray, higher = more signal.

Chain of Pro-neuregulin-1, membrane-bound isoform (Homo sapiens) (Q02297 whole entry, looked up, the tested form may be a part, canonical isoform): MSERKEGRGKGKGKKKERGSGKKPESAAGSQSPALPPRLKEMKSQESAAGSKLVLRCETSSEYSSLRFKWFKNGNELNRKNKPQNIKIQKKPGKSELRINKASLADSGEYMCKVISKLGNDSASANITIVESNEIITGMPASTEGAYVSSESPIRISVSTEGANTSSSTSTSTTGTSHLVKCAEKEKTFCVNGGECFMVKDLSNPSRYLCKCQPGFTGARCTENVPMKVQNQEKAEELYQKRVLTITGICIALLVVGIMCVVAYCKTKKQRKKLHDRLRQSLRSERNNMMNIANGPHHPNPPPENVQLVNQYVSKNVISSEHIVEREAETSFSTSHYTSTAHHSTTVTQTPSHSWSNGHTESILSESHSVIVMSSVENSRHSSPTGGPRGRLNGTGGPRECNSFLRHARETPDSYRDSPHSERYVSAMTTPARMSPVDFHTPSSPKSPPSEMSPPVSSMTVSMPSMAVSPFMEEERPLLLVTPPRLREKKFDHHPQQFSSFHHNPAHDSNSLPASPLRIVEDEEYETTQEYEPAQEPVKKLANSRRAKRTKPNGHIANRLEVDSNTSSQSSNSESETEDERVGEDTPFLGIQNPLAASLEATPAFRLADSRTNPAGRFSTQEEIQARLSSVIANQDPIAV
Chain of Torsin-1A-interacting protein 2 (Homo sapiens) (Q8NFQ8 whole entry, looked up): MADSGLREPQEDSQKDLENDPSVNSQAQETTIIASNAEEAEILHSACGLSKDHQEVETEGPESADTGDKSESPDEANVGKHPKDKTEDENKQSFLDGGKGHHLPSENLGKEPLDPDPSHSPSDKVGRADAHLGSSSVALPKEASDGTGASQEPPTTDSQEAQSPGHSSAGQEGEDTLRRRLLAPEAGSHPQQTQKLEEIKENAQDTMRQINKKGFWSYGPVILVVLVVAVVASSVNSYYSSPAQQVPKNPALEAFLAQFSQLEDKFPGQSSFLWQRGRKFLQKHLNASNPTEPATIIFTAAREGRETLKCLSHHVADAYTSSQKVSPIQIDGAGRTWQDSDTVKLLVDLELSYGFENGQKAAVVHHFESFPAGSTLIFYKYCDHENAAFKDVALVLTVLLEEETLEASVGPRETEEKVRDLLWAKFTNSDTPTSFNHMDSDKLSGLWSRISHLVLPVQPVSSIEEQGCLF

For `COc1ccc([Si](C)(C)[C@H]2[C@H](CC(=O)N3Cc4ccccc4C[C@H]3CO)O[C@@]3(C(=O)N(Cc4cccc(I)c4)c4ccccc43)[C@@H]2C)cc1`, the composite z-score in test [1] is -0.0638; in [2] it was 2.29; in test [3] it was -0.0158; in test [4], 0.142; in test [5], 0.379; in test [6], 0.438. Besides, the composite z-score in test [7] was 0.853; in [9], -0.186; in test [10], 0.289; in test [11], 1.55; in test [15] it was -0.48; in [17] it was -0.119. For the same compound, the results for the composite z-score in test [18], in test [19] and in test [20] were 2.05, 0.863 and -0.0758, respectively. For the same compound, the z-score in test [8] was -2.84 (inactive); in test [12], -0.413 (inactive); in test [13], 0.603 (inactive); in [14] it was 2.75 (inactive); in [16] it was 1.2 (inactive).
With `C=C(CCCC)C(=O)CC[C@H](OC(=O)c1ccccc1-c1ccccc1C(=O)O)c1ccc(CO)o1`, the composite z-score in test [1] was -0.619; in test [2], 0.779; in test [3], -0.0206; in test [4], 1.16; in test [5], 0.455; in test [6], 0.606. In addition, the composite z-score was 1.25 in test [7]; 0.367 in test [9]; -0.0994 in test [10]; 1.55 in [11]; 1.99 in test [15]; -0.132 in [17]. The composite z-score is 1.35 in test [18], 1.06 in test [19] and -0.065 in [20]. For the same compound, the z-score is -0.225 (inactive) in [8]; -0.521 (inactive) in [12]; 0.162 (inactive) in test [13]; 0.437 (inactive) in test [14]; 0.251 (inactive) in test [16].
With `C[N+](C)(C)CCCC[C@@H]1NC(=O)[C@@H]2C[C@H](C(=O)NCCCCCCNC(=O)CS)[C@H](c3cccc(OCCO)c3)N2C1=O`, the composite z-score is -0.145 in test [1]; 0.976 in [2]; -0.132 in [3]; -0.459 in [4]; -0.395 in test [5]; 0.612 in [6]. For the same compound, the composite z-score in [7] is 1.36; in test [9], -0.713; in test [10] it was -0.0193; in [11], 1.12; in [15] it was 1.09; in test [17], -0.21. Moreover, the composite z-score in test [18] is 1.84; in test [19], -0.0644; in test [20], -0.233. Also, the z-score is -0.944 (inactive) in test [8]; -1.33 (inactive) in test [12]; -0.333 (inactive) in test [13]; -0.485 (inactive) in [14]; -0.102 (inactive) in test [16].
For the compound `C=CCC(OC(C)=O)[C@@H]1[C@@H](N(Cc2cc3ccccc3o2)C(=O)c2ccc(C)cc2)c2cc(OCCCO)ccc2N1C(=O)c1ccc(-c2ccccc2)cc1` (stereo not given in full), the composite z-score was -0.292 in test [1]; 0.195 in [2]; 0.0337 in test [3]; 0.18 in test [4]; 0.127 in test [5]; -0.158 in test [6]. Moreover, the composite z-score in test [7] was -0.491; in test [9], -0.21; in test [10] it was 0.113; in [11], -0.486; in test [15], 0.666; in test [17], 0. In addition, the composite z-score in [18] is 0.132; in test [19], -0.217; in test [20], -0.258. The z-score in test [8] was -1.35 (inactive); in test [12], -6.89 (inactive); in [13], -1.27 (inactive); in test [14], -2.17 (inactive); in test [16] it was -0.818 (inactive).
